From PubChem BioAssay (EPA / NIEHS)
Records with an inconclusive call do not appear. Calls of active or inactive are those of the source. How the source made its calls, unless noted: active means hit-call score of the fitted dose curve at least 0.9, where 1 is the maximum; inactive means score below 0.9.

Tests used:
[1] = target: Paired box protein Pax-6 (Homo sapiens) (UniProt P26367); test: ATG_Pax6_CIS: Attagene CIS-FACTORIAL HepG2 Assay for human Paired Box 6 (PAX6) (AID 2282956); settings: HepG2 CIS-FACTORIAL PAX6 reporter transcription, RNA readout; actives raise or lower the signal
Outline: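 Transient MRTU transfection of HepG2 → compound exposure 24 h → TriZol RNA, oligo(dT) RT → PCR, 6-FAM primer extension, HpaI cut → capillary electrophoresis; activity fitted both directions against DMSO.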

[2] = ATG_PPRE_CIS: Attagene CIS-FACTORIAL HepG2 Assay for human Peroxisome Proliferator-activated Response Element (PPRE) (AID 2282958); settings: HepG2 PPRE cis-element reporter, Attagene transcription factor profiling; actives raise or lower the signal
Outline: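 HepG2, transient MRTU transfection (cis promoter elements, endogenous TFs). 24 h dosing. RNA → oligo(dT) RT → PCR → 6-FAM primer extension → HpaI digest → CE. Bidirectional fit vs DMSO.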

[3] = ATG_RORE_CIS: Attagene CIS-FACTORIAL HepG2 Assay for human RAR-related Orphan Receptor Element (RORE) (AID 2282959); settings: HepG2 Attagene cis-factorial RORE reporter, mRNA; actives raise or lower the signal
Outline: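 Transient MRTU transfection of human HepG2 liver cells (FuGene 6); 24 h compound exposure; TriZol RNA, oligo(dT) RT, PCR, FAM labeling, HpaI cut, CE fragment analysis. DMSO = negative control/baseline.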

[4] = ATG_Sox_CIS: Attagene CIS-FACTORIAL HepG2 Assay for human SRY-box transcription factor (SOX) (AID 2282960); settings: HepG2 Attagene cis-factorial SOX reporter, mRNA; actives raise or lower the signal
Outline: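 Endogenous factor activity in human liver HepG2 cells carrying transfected cis-regulated reporter units. RNA taken 24 h post-dose, reverse-transcribed, PCR-amplified and sized by capillary electrophoresis. Gain or loss of signal fitted relative to DMSO.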

[5] = target: Transcription factor Sp1 (Homo sapiens) (UniProt P08047); test: ATG_Sp1_CIS: Attagene CIS-FACTORIAL HepG2 Assay for human Specificity Protein 1 (Sp1) (AID 2282961); settings: HepG2 Sp1 cis-reporter transcription, actives raise or lower the signal
Outline: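 Transient MRTU-transfected HepG2, 24 h compound exposure. Total RNA → oligo(dT) RT → PCR of reporter → 6-FAM primer extension → HpaI digest → CE. Endpoint fitted both directions vs DMSO.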

[6] = ATG_SREBP_CIS: Attagene CIS-FACTORIAL HepG2 Assay for human Sterol Regulatory Element Binding (SREBP) (AID 2282962); settings: HepG2 Attagene cis-factorial SREBP reporter, mRNA; actives raise or lower the signal
Outline: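 Transfected HepG2 (cis-regulated reporter library, endogenous TFs) → compound 24 h → total RNA → oligo(dT) RT → reporter-specific PCR → FAM primer extension, HpaI cut → CE fluorescence. Fit bidirectional vs DMSO.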

[7] = target: Signal transducer and activator of transcription 3 (Homo sapiens) (UniProt P40763); test: ATG_STAT3_CIS: Attagene CIS-FACTORIAL HepG2 Assay for human Signal Transducer and Activator of Transcription 3 (STAT3) (AID 2282963); settings: HepG2, Attagene cis-factorial STAT3 reporter transcription; actives raise or lower the signal
Outline: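 After a 24 h compound incubation, total RNA from MRTU-transfected HepG2 cells was converted to cDNA and reporter sequences PCR-amplified, labelled and profiled by capillary electrophoresis. Gain and loss of signal were referenced to DMSO.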

[8] = ATG_TA_CIS: Attagene CIS-FACTORIAL HepG2 Assay for human TA Basal Promoter (AID 2282964); settings: HepG2 Attagene CIS-factorial TA basal promoter reporter; actives raise or lower the signal
Outline: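 HepG2 cells transiently transfected with multiplexed cis-promoter reporter units, dosed 24 h. Reporter mRNA measured by RT-PCR, 6-FAM labelling, HpaI digestion and capillary electrophoresis; bidirectional fit versus DMSO baseline, serving as background control.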

[9] = ATG_TCF_b_cat_CIS: Attagene CIS-FACTORIAL HepG2 Assay for human T-Cell-Factor with beta-catenin (TCF/b-cat) (AID 2282965); settings: HepG2 TCF/beta-catenin cis-reporter transcription, actives raise or lower the signal
Outline: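 Measured: reporter mRNA in HepG2 transiently transfected with cis-promoter reporter units, 24 h after chemical addition. Fitting was bidirectional, DMSO as negative control.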

[10] = ATG_TAL_CIS: Attagene CIS-FACTORIAL HepG2 Assay for human TAL Basal Promoter (AID 2282966); settings: HepG2 Attagene cis-factorial TAL promoter reporter; actives raise or lower the signal;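 further: background control endpoint measuring basal TAL promoter reporter mRNA not a specific factor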
Outline: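 Fluorescence of labelled reporter cDNA fragments, resolved by capillary electrophoresis, gave the readout. Human HepG2 liver cells carried transiently transfected cis-element reporter units and were treated for 24 hours; activity was fitted bidirectionally against DMSO.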

[11] = ATG_TGFb_CIS: Attagene CIS-FACTORIAL HepG2 Assay for human Transforming Growth Factor (TGF) (AID 2282967); settings: HepG2 Attagene CIS TGFb reporter, mRNA transcription; actives raise or lower the signal
Outline: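 HepG2 cells transiently transfected with cis-promoter-driven multiplexed reporter units; 24 h compound exposure. Reporter mRNA measured by RT-PCR, 6-FAM labeling, HpaI digestion and capillary electrophoresis; bidirectional fit versus DMSO baseline.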

[12] = ATG_VDRE_CIS: Attagene CIS-FACTORIAL HepG2 Assay for human Vitamin D Receptor Element (VDRE) (AID 2282968); settings: HepG2 VDRE cis-reporter transcription, actives raise or lower the signal
Outline: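 In transiently transfected HepG2 liver cells, gain or loss of reporter mRNA after 24 h exposure is scored relative to DMSO, using fluorescence detection by capillary electrophoresis of RT-PCR products.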

[13] = target: X-box-binding protein 1 (Homo sapiens) (UniProt P17861); test: ATG_Xbp1_CIS: Attagene CIS-FACTORIAL HepG2 Assay for human X-box Binding Protein 1 (XBP1) (AID 2282972); settings: HepG2 XBP1 cis-element reporter, Attagene multiplex; actives raise or lower the signal
Outline: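 HepG2, transient MRTU transfection (cis-promoter driven), 24 h compound exposure. Total RNA → oligo(dT) RT → PCR → 6-FAM labeling → HpaI cut → CE. Bidirectional fit vs DMSO.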

[14] = ATG_M_19_TRANS: Attagene TRANS-FACTORIAL HepG2 Assay for M19 Transcription Factor (Internal Marker) (AID 2282974; active means hit-call score of the fitted dose curve at least 0.9, where 1 is the maximum); settings: HepG2 Attagene TRANS-FACTORIAL M19 internal marker reporter
Outline: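 Fluorescence of 6-FAM-labelled reporter cDNA fragments, separated by capillary electrophoresis, served as the readout. These derived from HepG2 cells carrying transfected GAL4-UAS reporter units after 24 h dosing, with DMSO as negative control.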

[15] = target: Estrogen receptor (Homo sapiens) (UniProt P03372); test: ATG_ERa_TRANS: Attagene TRANS-FACTORIAL HepG2 Assay for human Estrogen Receptor alpha (ERa) (AID 2282970; active means hit-call score of the fitted dose curve at least 0.9, where 1 is the maximum); settings: HepG2 Attagene TRANS ERa GAL4 reporter, mRNA
Outline: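 Human liver HepG2, transient transfection of multiple GAL4-UAS reporter units; TRANS format (exogenous NR-Gal4 chimera). 24 h dosing. Readout: reporter mRNA, RT-PCR, 6-FAM primer extension, HpaI digest, capillary electrophoresis. Positive direction vs DMSO.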

[16] = ATG_GAL4_TRANS: Attagene TRANS-FACTORIAL HepG2 Assay for GAL4 (Internal Marker) (AID 2282976; active means hit-call score of the fitted dose curve at least 0.9, where 1 is the maximum); settings: HepG2 Attagene TRANS GAL4 internal marker reporter
Outline: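 First, HepG2 cells were transfected with reporter units under GAL4-UAS control. Next, they were treated with chemical for 24 h. Finally, RNA was reverse-transcribed, PCR-amplified, FAM-labelled and resolved by capillary electrophoresis, with induction scored against DMSO.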

[17] = ATG_PXRE_CIS: Attagene CIS-FACTORIAL HepG2 Assay for human Pregnane X Receptor Element (PXRE) (AID 2282957); settings: HepG2 Attagene CIS-FACTORIAL PXRE reporter, mRNA; actives raise or lower the signal
Outline: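 Transfect HepG2 with MRTUs (cis promoter elements); dose chemical, incubate 24 h; isolate RNA, RT with oligo(dT), PCR, 6-FAM label, HpaI cut, CE. Gain/loss fit vs DMSO.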

[18] = target: Steroid hormone receptor ERR1 (Homo sapiens) (UniProt P11474); test: ATG_ERRa_TRANS: Attagene TRANS-FACTORIAL HepG2 Assay for human Estrogen-Related Receptor alpha (ERRa) (AID 2282971; active means hit-call score of the fitted dose curve at least 0.9, where 1 is the maximum); settings: HepG2 Attagene TRANS reporter, ERRa transactivation
Outline: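 Reporter transcript induction was quantified by RT-PCR and capillary electrophoresis of FAM-labelled, HpaI-cut products after 24 h treatment of HepG2 cells carrying transiently transfected GAL4-UAS reporter units and an exogenous ERRa-Gal4 fusion; activity scored as increase over DMSO.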

[19] = target: Nuclear receptor subfamily 1 group I member 3 (Homo sapiens) (UniProt Q14994); test: ATG_CAR_TRANS: Attagene TRANS-FACTORIAL HepG2 Assay for human Constitutive Androstane Receptor (CAR) (AID 2282969; active means hit-call score of the fitted dose curve at least 0.9, where 1 is the maximum;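 further: activators raise reporter mRNA above DMSO so AC50 marks induction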); settings: HepG2 Attagene TRANS-FACTORIAL CAR reporter
Outline: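 Readout is reporter mRNA induction, quantified by fluorescent primer extension and capillary electrophoresis after RT-PCR. Cells were HepG2 transiently carrying chimeric NR-Gal4 constructs with GAL4-UAS reporters, treated for 24 h; activity scored upward from DMSO.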

[20] = target: Estrogen-related receptor gamma (Homo sapiens) (UniProt P62508); test: ATG_ERRg_TRANS: Attagene TRANS-FACTORIAL HepG2 Assay for human Estrogen-Related Receptor gamma (ERRg) (AID 2282977; active means hit-call score of the fitted dose curve at least 0.9, where 1 is the maximum;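 further: hits increase reporter signal over DMSO so potencies reflect activators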); settings: HepG2 Attagene TRANS reporter, ERRg transactivation
Outline: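 Transient HepG2 transfectants, 24 h compound exposure, GAL4-UAS reporter mRNA by RT-PCR/6-FAM labelling/capillary electrophoresis; positive direction vs DMSO.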

Measured: AC50

Chain of Transcription factor Sp1 (Homo sapiens) (P08047 whole entry, looked up): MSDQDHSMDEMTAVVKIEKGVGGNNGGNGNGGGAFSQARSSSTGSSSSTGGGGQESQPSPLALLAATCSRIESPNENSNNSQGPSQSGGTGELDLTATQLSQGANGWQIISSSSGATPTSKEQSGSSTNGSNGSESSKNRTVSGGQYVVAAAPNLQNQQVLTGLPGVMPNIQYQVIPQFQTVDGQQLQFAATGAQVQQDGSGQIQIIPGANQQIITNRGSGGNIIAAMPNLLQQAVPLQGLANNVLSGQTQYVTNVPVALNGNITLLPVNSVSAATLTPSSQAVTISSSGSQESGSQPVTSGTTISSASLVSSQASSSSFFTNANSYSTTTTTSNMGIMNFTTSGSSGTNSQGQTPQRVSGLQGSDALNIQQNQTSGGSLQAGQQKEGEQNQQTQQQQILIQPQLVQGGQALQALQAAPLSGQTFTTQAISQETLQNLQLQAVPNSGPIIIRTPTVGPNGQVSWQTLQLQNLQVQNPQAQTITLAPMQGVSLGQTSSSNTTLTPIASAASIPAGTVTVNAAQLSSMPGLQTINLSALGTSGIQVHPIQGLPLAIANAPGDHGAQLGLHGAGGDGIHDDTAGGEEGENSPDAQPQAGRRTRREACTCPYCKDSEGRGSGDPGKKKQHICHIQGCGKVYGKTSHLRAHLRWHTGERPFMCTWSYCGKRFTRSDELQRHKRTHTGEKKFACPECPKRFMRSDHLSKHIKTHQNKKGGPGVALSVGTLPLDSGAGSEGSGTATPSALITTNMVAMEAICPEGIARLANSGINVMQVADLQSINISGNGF
Chain of X-box-binding protein 1 (Homo sapiens) (P17861 whole entry, looked up): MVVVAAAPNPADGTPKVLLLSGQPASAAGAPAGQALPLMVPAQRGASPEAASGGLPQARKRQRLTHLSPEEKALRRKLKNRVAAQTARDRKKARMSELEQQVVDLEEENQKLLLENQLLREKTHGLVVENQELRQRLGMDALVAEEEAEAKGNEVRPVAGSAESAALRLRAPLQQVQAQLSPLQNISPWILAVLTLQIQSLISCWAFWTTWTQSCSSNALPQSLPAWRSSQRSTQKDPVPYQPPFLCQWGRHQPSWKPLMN
Chain of Nuclear receptor subfamily 1 group I member 3 (Homo sapiens) (Q14994 whole entry, looked up, the tested form may be a part): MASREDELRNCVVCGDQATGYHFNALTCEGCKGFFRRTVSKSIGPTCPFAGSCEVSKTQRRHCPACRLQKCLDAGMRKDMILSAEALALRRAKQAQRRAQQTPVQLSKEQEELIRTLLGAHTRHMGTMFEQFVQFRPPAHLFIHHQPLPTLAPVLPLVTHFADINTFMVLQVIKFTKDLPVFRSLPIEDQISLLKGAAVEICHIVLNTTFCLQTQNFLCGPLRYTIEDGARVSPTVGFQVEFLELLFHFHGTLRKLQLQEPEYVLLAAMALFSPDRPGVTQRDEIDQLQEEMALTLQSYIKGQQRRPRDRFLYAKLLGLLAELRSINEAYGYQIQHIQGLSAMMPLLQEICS
Chain of Estrogen-related receptor gamma (Homo sapiens) (P62508 whole entry, looked up, the tested form may be a part): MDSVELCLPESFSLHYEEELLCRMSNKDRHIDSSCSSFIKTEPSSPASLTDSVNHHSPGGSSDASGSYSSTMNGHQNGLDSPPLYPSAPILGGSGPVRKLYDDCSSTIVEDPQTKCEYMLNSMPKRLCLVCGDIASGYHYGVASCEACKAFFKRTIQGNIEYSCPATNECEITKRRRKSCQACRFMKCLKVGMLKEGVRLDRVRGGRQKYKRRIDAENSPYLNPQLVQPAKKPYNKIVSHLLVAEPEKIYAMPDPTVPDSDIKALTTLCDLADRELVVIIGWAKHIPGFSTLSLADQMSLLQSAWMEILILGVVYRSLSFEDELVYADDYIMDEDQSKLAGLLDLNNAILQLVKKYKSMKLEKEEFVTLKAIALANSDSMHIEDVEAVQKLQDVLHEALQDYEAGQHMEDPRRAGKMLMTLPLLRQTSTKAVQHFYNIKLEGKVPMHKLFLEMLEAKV
Chain of Signal transducer and activator of transcription 3 (Homo sapiens) (P40763 whole entry, looked up): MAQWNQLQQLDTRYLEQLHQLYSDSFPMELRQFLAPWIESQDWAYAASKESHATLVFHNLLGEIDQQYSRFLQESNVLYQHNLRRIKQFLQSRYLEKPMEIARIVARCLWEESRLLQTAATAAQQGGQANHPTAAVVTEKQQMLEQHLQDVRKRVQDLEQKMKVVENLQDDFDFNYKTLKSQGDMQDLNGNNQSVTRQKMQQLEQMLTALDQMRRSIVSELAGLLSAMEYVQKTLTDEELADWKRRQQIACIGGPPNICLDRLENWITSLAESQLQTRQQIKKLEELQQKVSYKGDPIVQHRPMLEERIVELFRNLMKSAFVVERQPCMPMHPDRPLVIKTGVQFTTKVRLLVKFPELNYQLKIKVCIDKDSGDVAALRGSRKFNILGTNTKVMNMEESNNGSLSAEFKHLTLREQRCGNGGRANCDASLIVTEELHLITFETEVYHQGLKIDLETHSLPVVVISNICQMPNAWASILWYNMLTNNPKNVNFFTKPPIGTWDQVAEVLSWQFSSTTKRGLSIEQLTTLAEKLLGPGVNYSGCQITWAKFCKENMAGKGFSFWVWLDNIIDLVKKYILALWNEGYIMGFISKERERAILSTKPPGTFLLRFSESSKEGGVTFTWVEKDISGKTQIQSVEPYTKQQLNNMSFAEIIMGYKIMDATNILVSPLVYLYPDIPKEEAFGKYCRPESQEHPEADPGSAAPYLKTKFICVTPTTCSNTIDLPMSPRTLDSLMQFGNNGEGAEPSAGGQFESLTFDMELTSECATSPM
Chain of Estrogen receptor (Homo sapiens) (P03372 whole entry, looked up, the tested form may be a part): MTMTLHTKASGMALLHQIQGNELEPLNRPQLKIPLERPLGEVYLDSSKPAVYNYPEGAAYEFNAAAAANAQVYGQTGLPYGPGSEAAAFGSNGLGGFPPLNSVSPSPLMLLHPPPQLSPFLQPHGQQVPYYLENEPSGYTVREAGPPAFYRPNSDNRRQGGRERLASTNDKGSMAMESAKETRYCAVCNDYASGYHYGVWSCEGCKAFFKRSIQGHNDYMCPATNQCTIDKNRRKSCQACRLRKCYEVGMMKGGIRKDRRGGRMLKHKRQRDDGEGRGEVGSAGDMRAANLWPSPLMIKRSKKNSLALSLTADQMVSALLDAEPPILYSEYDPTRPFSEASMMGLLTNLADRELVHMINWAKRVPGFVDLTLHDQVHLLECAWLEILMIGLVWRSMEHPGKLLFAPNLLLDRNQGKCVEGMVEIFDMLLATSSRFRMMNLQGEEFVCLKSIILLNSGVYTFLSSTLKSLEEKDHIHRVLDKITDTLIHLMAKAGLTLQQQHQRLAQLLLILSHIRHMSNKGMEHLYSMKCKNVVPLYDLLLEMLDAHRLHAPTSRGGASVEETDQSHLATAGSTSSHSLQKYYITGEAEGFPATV
Chain of Paired box protein Pax-6 (Homo sapiens) (P26367 whole entry, looked up): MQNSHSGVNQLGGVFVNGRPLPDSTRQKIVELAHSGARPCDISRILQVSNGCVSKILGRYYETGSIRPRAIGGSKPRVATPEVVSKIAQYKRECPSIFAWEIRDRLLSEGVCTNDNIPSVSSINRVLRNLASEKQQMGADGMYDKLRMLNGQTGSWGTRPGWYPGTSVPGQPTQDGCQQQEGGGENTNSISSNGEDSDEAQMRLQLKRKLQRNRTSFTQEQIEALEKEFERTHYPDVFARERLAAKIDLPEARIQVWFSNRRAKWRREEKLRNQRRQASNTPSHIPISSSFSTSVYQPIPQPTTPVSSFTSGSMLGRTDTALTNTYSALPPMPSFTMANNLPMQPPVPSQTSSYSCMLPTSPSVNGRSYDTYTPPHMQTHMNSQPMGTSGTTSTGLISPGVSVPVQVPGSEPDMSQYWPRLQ
Chain of Steroid hormone receptor ERR1 (Homo sapiens) (P11474 whole entry, looked up, the tested form may be a part): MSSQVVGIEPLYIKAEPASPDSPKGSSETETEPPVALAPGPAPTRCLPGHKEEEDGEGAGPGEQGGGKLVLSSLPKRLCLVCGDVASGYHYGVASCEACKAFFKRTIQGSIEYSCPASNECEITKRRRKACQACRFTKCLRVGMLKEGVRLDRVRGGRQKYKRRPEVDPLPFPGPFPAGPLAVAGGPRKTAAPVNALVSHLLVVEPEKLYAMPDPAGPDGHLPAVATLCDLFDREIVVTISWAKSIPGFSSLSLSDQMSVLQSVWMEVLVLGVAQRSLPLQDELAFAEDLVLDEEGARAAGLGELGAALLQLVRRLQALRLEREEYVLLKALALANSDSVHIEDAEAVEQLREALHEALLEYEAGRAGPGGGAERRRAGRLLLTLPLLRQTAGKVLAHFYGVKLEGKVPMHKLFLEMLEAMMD

Fc1ccccc1[C@@H](F)COC1CCC(Nc2ncnc3[nH]ncc23)CC1 (some centres not stated)
active: [2] 4.79 µM | [3] 26.1 µM | [5] 168 µM | [6] 4.65 µM | [8] 4.57 µM | [12] 26 µM
inactive: [1] | [4] | [7] | [9] | [10] | [11] | [13] | [14]

CCC(C)(C)C(=O)O[C@H]1C[C@@H](C)C=C2C=C[C@H](C)[C@H](CC[C@@H]3C[C@@H](O)CC(=O)O3)[C@H]21
active: [6] 0.0317 µM
not listed: [12] | [17] | [18] | [19] | [20]
inactive: all other assays above

CC(C)CCCCCCOC(=O)c1ccc(C(=O)OCCCCCCC(C)C)c(C(=O)OCCCCCCC(C)C)c1
not listed: [12] | [14] | [15] | [17] | [18] | [19] | [20]
inactive: all other assays above

CCCCC(CC)COC(=O)c1ccc(C(=O)OCC(CC)CCCC)cc1 (configuration not stated)
active: [17] 63 µM
not listed: [1] | [12] | [14] | [15] | [19] | [20]
inactive: all other assays above

CCNc1ccccc1
active: [17] 35.5 µM
not listed: [1] | [12] | [14] | [15] | [18] | [20]
inactive: all other assays above

COC(=O)c1ccccc1O
active: [15] 25.1 µM
not listed: [2] | [12] | [14] | [16] | [17] | [18] | [19] | [20]
inactive: all other assays above

CC(C)=CCCC(C)CCO (configuration not stated)
active: [17] 26.6 µM | [9] 167 µM | [15] 34 µM
not listed: [1] | [12] | [16] | [18] | [19] | [20]
inactive: all other assays above

Clc1nc(Cl)c(Cl)c(Cl)c1Cl
not listed: [1] | [12] | [15] | [18]
inactive: all other assays above

CCCCCCCCCCCCc1ccccc1
not listed: [1] | [14] | [15] | [16] | [18]
inactive: all other assays above

O=c1[nH]c2ccc(S(=O)CCN3CCC(Cc4ccc(F)cc4)CC3)cc2o1 (configuration not stated)
active: [1] 73 µM | [4] 66.5 µM | [6] 31.2 µM | [13] 71.1 µM
not listed: [12] | [14] | [17] | [18] | [19]
inactive: all other assays above

COC(=O)c1c(Cl)c(Cl)c(C(=O)OC)c(Cl)c1Cl
not listed: [12] | [17] | [19]
inactive: all other assays above

Cn1c(=O)c2c(ncn2C)n(C)c1=O
not listed: [2] | [12] | [15] | [16] | [17] | [18]
inactive: all other assays above

CC(C)=CCCC(C)=CC=O
active: [4] 167 µM | [9] 157 µM | [12] 22.2 µM
not listed: [14] | [16] | [17] | [18] | [19] | [20]
inactive: all other assays above

Cc1ccc(S(=O)(=O)O)cc1C
not listed: [3] | [16] | [17] | [18] | [20]
inactive: all other assays above
